A short description of test [1]: anti-His antibody binders, primary screen, artefact control for SMM control protein annotation, biochemical, small-molecule microarray, 635 nm fluorescence (AID 1128).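 Note: score merges feature fluorescence with signal-to-noise for each printed compound spot.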 Particulars: anti-His Alexa647 antibody binding, higher = more signal.
In test [2] the test system is Human papillomavirus type 1a E7 protein (residues 1-88). The test can be described thus: HPV1a E7 small-molecule binders, primary screen, biochemical, small-molecule microarray, residues 1-88, 635 nm (AID 1129). The conditions noted are these: small-molecule microarray binding, fluorescence 635 nm; higher = more signal.
Test [3] has as its target Focal adhesion kinase 1 (Homo sapiens) (UniProt Q05397). Kind of test: small-molecule microarray binders of FAK, primary screen, biochemical, 635/667 nm fluorescence, BSA, DTT (AID 1130).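 Note: composite of spot emission at 667 nm and signal to noise over triplicate slides.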 The conditions noted are these: PTK2 binding, 635 nm fluorescence, higher = more signal.
Test [4] deals with Fibrinogen (Alexa647-labelled). Kind of test: fibrinogen binders on compound microarrays, profiling panel, artefact control for SMM control-protein annotation, biochemical, small-molecule microarray, 635/667 nm fluorescence (AID 1131).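 Note: z-score merges 667 nm fluorescence with per-spot signal-to-noise over triplicate slides.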 Particulars: fibrinogen-A647 binding fluorescence, higher = more signal.
Test [5] deals with Follistatin (Homo sapiens) (UniProt P19883). Kind of test: follistatin binders on small-molecule microarrays, primary screen, biochemical, small-molecule microarray, 635/667 nm fluorescence (AID 1132). The conditions noted are these: FST binding, 635 nm fluorescence, higher = more signal.
Test [6] addresses Fibroblast growth factor 2 (Homo sapiens) (UniProt P09038). The test can be described thus: FGF2 binders on small-molecule microarrays, primary screen, biochemical, small-molecule microarray, 635/667 nm fluorescence (AID 1133). Particulars: small-molecule microarray binding, FGF2, fluorescence 635/667; higher = more signal.
Test [7] in a line: mitochondrial membrane potential change in A549 cells, profiling panel, cell-based, JC-1 fluorescence, basal, 24 h, 100 nL (AID 1138).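 Note: A549 lung adenocarcinoma cells under basal conditions with no added stimulus; test concentration not given here.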 Particulars: higher = more signal.
For a further test, the system named is Lefty1. Kind of test: Lefty1 binders on small-molecule microarrays, primary screen, biochemical, small-molecule microarray, 635/667 nm fluorescence (AID 1139). Particulars: small-molecule microarray binding, fluorescence 635/667; higher = more signal.
In test [8] the test system is wheat germ agglutinin (Triticum aestivum), Alexa647-labelled. The test can be described thus: wheat germ agglutinin binders on compound microarrays, profiling panel, artefact control for SMM control-protein annotation, biochemical, small-molecule microarray, 635/667 nm fluorescence (AID 1140).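 Note: score merges 667 nm feature emission with signal to noise over triplicate slides.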 Particulars: WGA-A647 binding, 635 nm fluorescence, higher = more signal.
Test [9] concerns the target Luciferin 4-monooxygenase (Photinus pyralis) (UniProt P08659). The test can be described thus: firefly luciferase enzyme inhibitors, primary screen, biochemical, luminescence, purified enzyme, 2006 set (AID 1141).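 Note: cell-free assay with purified firefly luciferase at 100 ng per well in PBS; test concentration not given here.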 The conditions noted are these: SteadyGlo luminescence, 30 min, higher = more signal, called active from +8 up or from −8 down.
Test [10] relates to Wnt5a (protein binding on small-molecule microarray). Kind of test: Wnt5a binders on small-molecule microarray, primary screen, biophysical, 635/667 nm fluorescence (AID 1142).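 Note: fluorescence read at 667 nm with signal to noise per printed feature.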 The conditions noted are these: 635 nm fluorescence, higher = more signal.
Test [11] in a line: cell viability in Huh7 cells, primary screen, cytotoxicity control for HCV replication inhibitor project, CellTiter-Glo luminescence, basal, 48 h (AID 1143).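 Note: Huh7 hepatoma cells carrying a hepatitis C replication reporter with no stimulus; test concentration not given here.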 Particulars: Huh7 HCV replicon, higher = more signal, called active from +8 up or from −8 down.
Test [12] is described as follows: P. aeruginosa biofilm formation inhibitors, primary screen, PAO1 strain, BacTiter-Glo luminescence, LB-PBS (AID 1144). Particulars: 12 h, higher = more signal.
Test [13] is described as follows: CREB reporter modulators without forskolin, primary screen, cell-based, PC12, CRE-LacZ reporter, unstimulated (AID 1145). Particulars: no forskolin, luminescence, 4.5 h, higher = more signal, called active from +8 up or from −8 down.
Test [14] in a line: CREB reporter modulators under forskolin, primary screen, cell-based, PC12, CRE-LacZ reporter, forskolin-stimulated (AID 1146).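 Note: PC12 cells with 6xCRE LacZ reporter stimulated by forskolin 10 µM; beta-galactosidase reporter signal reflecting CREB driven transcription.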 The conditions noted are these: luminescence, 4.5 h, higher = more signal, called active from +8 up or from −8 down.
For test [15], the target named is Streptavidin (Streptomyces avidinii) (UniProt P22629). The test can be described thus: streptavidin binders on small-molecule microarray, primary screen, artefact control for SMM compound annotation, biophysical, 635/667 nm fluorescence (AID 1147).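 Note: signal reflects streptavidin binding to arrayed compounds as a control protein.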 Particulars: streptavidin binding, higher = more signal.
Test [16] in a line: small-molecule binders of probe aInhba, primary screen, biochemical, small-molecule microarray, 635/667 nm fluorescence (AID 1148).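 Note: score merges 667nm spot fluorescence with signal-to-noise for antibody binding to printed compounds.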 Particulars: higher = more signal.
For test [17], the target named is Torsin-1A (Homo sapiens) (UniProt O14656). The test can be described thus: torsin A binders from cell lysate, primary screen, small-molecule microarray, wild-type, 635/667 nm (AID 1149). Particulars: COS7 hTOR1A-WT lysate, 635 nm fluorescence, higher = more signal.
Test [18] shares this target. Kind of test: small-molecule binders of mutant TOR1A in lysate, primary screen, cell lysate, small-molecule microarray, COS7 lysate, 635/667 nm fluorescence (AID 1150).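 Note: score pools 667 nm emission and signal to noise measuring lysate protein binding.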 Particulars: COS7 hTOR1A mutant lysate, 635 nm fluorescence, higher = more signal.
Test [19] concerns Sonic hedgehog protein (Shh). Kind of test: small-molecule binders of Shh protein, primary screen, biochemical, small-molecule microarray, 635/667 nm fluorescence (AID 1151).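 Note: Shh protein binding to compounds spotted on small-molecule microarray slides; score combines spot fluorescence intensity with signal-to-noise across triplicate slides.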 The conditions noted are these: small-molecule microarray binding, 635 nm fluorescence; higher = more signal.

In PubChem BioAssay one finds composite z-score and z-score data, which are given here for five compounds.

Activity calls are given as the source filed them. Unless noted, the rule behind the calls is not given here.

Fibroblast growth factor 2 (Homo sapiens), sequence (P09038 whole entry, looked up): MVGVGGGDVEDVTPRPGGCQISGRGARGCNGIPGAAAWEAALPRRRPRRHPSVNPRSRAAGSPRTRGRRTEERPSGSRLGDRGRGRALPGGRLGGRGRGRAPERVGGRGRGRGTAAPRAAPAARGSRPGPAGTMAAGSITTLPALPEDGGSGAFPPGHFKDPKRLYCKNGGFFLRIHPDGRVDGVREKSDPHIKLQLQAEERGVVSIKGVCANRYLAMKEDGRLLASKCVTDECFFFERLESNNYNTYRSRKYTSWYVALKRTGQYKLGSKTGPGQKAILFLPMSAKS
Torsin-1A (Homo sapiens), sequence (O14656 whole entry, looked up): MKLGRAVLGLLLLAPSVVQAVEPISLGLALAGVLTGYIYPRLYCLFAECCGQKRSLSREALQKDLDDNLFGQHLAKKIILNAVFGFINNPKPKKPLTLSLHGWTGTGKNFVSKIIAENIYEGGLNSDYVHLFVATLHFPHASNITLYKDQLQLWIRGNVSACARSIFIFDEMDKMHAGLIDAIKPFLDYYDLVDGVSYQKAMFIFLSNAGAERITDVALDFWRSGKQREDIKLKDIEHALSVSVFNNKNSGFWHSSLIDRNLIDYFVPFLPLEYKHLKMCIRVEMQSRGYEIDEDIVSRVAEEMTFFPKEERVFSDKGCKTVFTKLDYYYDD
Streptavidin (Streptomyces avidinii), sequence (P22629 whole entry, looked up): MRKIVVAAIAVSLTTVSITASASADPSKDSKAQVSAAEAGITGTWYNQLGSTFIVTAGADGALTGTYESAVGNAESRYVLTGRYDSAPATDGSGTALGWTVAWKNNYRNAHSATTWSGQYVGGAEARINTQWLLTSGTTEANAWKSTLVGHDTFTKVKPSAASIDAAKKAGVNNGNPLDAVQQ
Follistatin (Homo sapiens), sequence (P19883 whole entry, looked up): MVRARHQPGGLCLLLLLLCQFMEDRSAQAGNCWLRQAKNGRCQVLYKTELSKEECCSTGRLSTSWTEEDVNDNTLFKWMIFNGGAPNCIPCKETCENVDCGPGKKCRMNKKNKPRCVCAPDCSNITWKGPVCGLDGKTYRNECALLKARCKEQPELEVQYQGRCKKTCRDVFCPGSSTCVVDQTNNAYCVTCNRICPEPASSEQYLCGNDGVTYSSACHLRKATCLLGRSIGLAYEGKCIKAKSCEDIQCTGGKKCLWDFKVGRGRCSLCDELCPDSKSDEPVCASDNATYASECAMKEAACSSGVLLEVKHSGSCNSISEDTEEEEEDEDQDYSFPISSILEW
Luciferin 4-monooxygenase (Photinus pyralis), sequence (P08659 whole entry, looked up): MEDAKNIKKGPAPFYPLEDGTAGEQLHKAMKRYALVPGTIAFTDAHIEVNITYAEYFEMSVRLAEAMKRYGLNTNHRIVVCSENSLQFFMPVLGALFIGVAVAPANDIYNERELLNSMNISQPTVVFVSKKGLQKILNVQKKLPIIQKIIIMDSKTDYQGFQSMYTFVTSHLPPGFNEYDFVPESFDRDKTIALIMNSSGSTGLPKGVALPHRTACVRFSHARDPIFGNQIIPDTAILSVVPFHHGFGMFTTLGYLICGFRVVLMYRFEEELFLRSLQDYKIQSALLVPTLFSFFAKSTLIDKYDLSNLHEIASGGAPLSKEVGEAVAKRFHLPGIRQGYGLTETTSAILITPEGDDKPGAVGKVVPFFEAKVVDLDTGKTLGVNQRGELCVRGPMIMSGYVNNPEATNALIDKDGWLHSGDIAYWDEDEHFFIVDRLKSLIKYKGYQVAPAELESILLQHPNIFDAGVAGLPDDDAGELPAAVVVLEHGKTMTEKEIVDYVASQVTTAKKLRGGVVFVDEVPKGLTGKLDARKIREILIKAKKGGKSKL
Focal adhesion kinase 1 (Homo sapiens), sequence (Q05397 whole entry, looked up): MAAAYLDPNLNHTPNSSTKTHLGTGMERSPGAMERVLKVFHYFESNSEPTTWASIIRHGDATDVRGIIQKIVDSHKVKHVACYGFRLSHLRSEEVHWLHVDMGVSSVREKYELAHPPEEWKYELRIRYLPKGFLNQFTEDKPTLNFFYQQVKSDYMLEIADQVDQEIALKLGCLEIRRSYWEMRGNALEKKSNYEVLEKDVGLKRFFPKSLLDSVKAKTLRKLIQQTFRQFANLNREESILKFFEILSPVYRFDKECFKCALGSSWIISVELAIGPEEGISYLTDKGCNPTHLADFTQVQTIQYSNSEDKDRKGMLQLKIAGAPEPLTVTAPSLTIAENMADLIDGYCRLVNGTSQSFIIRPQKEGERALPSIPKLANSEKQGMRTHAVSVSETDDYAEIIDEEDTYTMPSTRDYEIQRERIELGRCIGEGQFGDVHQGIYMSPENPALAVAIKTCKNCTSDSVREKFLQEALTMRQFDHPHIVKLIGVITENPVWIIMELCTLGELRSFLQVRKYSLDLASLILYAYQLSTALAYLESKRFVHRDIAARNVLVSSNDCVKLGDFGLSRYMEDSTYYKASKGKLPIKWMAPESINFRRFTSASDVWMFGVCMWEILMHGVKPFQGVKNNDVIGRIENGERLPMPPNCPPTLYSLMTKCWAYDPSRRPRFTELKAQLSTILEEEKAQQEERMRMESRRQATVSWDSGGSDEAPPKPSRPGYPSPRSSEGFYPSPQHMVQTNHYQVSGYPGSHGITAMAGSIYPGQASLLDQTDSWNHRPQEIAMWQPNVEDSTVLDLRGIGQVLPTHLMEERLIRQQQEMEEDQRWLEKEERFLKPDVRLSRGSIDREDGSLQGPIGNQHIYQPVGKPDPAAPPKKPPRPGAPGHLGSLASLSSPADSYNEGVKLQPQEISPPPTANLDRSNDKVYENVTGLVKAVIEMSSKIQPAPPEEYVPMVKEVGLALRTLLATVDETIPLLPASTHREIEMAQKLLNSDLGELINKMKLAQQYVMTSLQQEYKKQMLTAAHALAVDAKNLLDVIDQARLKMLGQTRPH

As to `COCCOC(=O)N1C(=O)[C@@]2(c3cc(C#CC4(O)CCCCCC4)ccc31)[C@H](C(=O)N1CCN(c3ncccn3)CC1)[C@H]1C(=O)O[C@H](c3ccccc3)[C@H](c3ccccc3)N1[C@@H]2c1ccc(O)cc1`, the composite z-score in test [1] came to 1.47; in test [2] it was 1.19; in test [3], 0.206; in [4], 0.676; in [5], 0.91; in test [6], 0.35. Besides, the composite z-score in the test on Lefty1 is 0.354; in [8], 1.04; in test [10], 0.521; in test [15], -0.0314; in [16], 0.0982; with Torsin-1A (Homo sapiens) [17], 0.553. The composite z-score is 0.432 in the test with Torsin-1A (Homo sapiens) [18] and 0.481 in test [19]. The z-score in test [7] is -0.328; in [9], -1.46 (inactive); in test [11] it was -1.45 (inactive); in [12], 0.148 (inactive); in test [13] it was -0.375 (inactive); in test [14], 0.505 (inactive).

Consider `O=C(NCc1ccccc1)[C@]1(Cc2ccccc2)N=C(c2ccc(OCCCO)cc2)O[C@@H]1c1ccccc1`, for which the composite z-score was 2.31 in test [1]; 1.2 in test [2]; 0.121 in test [3]; 0.817 in test [4]; -0.0037 in [5]; -0.0759 in [6]. The composite z-score with Lefty1 is -0.501; in test [8], 0.648; in test [10] it was 0.53; in test [15], 0.621; in test [16], 0.0053; with Torsin-1A (Homo sapiens) [17], -0.0377. For the same compound, the composite z-score was 0.621 with Torsin-1A (Homo sapiens) [18] and -0.468 in test [19]. Further, the z-score in test [7] was 2; in [9], -0.794 (inactive); in test [11] it was -4.62 (inactive); in [12] it was -0.621 (inactive); in [13] it was -0.0576 (inactive); in test [14] it was -1.02 (inactive).

Turning to `CCN(CC)c1ccc(N2CC=CC34O[C@@H]5/C=C\CCCOC(=O)C5[C@H]3C(=O)N(CCCCCCO)[C@@H]4C2=O)cc1` (stereo not given in full), the composite z-score is 1.27 in test [1]; -0.299 in test [2]; -0.177 in [3]; -0.801 in [4]; -1.21 in test [5]; -0.616 in test [6]. In addition, the composite z-score in the test on Lefty1 was -0.324; in test [8], -0.22; in test [10], -0.517; in [15], -0.41; in test [16], -0.0762; with Torsin-1A (Homo sapiens) [17], -1.7. Besides, the composite z-score with Torsin-1A (Homo sapiens) [18] is -1.59; in test [19], 0.216. Besides, the z-score was 1.1 in [7]; -1.9 (inactive) in [9]; -0.0416 (inactive) in test [11]; 0.194 (inactive) in [12]; 0.475 (inactive) in test [13]; 0.458 (inactive) in test [14].

Consider `O=C1CSC(c2cccc([N+](=O)[O-])c2)N1c1ccccc1` (stereo not given), for which the composite z-score is 0.317 in test [1]; 0.494 in [2]; -0.0119 in test [3]; 0.667 in test [4]; 0.244 in test [5]; 0.481 in test [6]. For the same compound, the composite z-score in the test on Lefty1 is 0.257; in test [8], -0.0002; in test [10], 0.0388; in test [15], -0.545; in test [16], -0.147; with Torsin-1A (Homo sapiens) [17] it was 0.838. Further, the composite z-score with Torsin-1A (Homo sapiens) [18] is 0.153; in test [19], 0.221. The z-score in [7] is 0.774; in [9], 0.174 (inactive); in test [11] it was -0.735 (inactive); in [12], -0.249 (inactive); in test [13] it was -0.321 (inactive); in test [14], -0.567 (inactive).

With `C=C(C(=O)CC[C@H](OC(=O)c1cccnc1)c1ccc(OCCO)cc1)C(C)C`, the composite z-score in test [1] was 0.423; in test [2], 0.54; in test [3], 0.091; in test [4], 0.917; in test [5] it was 1.05; in test [6], 0.859. Moreover, the composite z-score with Lefty1 was 1.31; in test [8], -0.052; in [10] it was 0.287; in test [15], 0.548; in test [16], -0.0857; with Torsin-1A (Homo sapiens) [17] it was 1.12. Besides, the values for the composite z-score (in the test with Torsin-1A (Homo sapiens) [18]; in test [19]) were 0.541 and 1.47, respectively. The z-score in [7] is 0.531; in [9] it was -2.26 (inactive); in test [11], -2.33 (inactive); in test [12] it was 0.143 (inactive); in test [13], 17.9 (active); in test [14] it was 2.79 (inactive).
